{"source": "the supplement of paper PMC6555819", "data": [{"system": "PPARg DBDmut IVT, anti-PPARg (DBD mutation: PPARg1 K132A/R137A, NR concentration 270 nM)", "experiment": "PBM binding z-score (relative to random genomic background probes); higher = stronger binding; sequences stand for … in GC…GCGATTGACAGCGTAGAATGAAGG", "method_in_brief": "(§1)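 Antibodies against each partner of ligand-free nuclear receptor dimers (one per run) detected binding on custom Agilent 4×180K protein-binding microarrays after 1 h incubation. The double-stranded probes had 34-nt variable regions carrying direct-repeat seeds, single-nucleotide variants, half-site ablations and random human genomic background sequences. Binding z-scores, from regression-normalized fluorescence, use the random background probes as reference.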", "values": [{"sequence": "CAGCCTAGGTCAAGGCCAGTATAGGAGGAACGTT", "PBM binding z-score": -0.631}, {"sequence": "AGAATGAGGTTAAGATCAGGGTAACAGAATACAT", "PBM binding z-score": 0.532}, {"sequence": "GGAACGAGGGCATTCGAGTTAATAGCATGGCGAT", "PBM binding z-score": -0.5}, {"sequence": "TCTAGTTGGTCACGAAGGTCACACACGACGGGTA", "PBM binding z-score": 1.16}, {"sequence": "AATACAGGGTCATCGTAGGACAGAGTACGCACAG", "PBM binding z-score": 1.38}, {"sequence": "CCTACTGGGACACGAAAGGTCATTGATTCAGTGA", "PBM binding z-score": -0.131}, {"sequence": "ATCTCTAGATAACAAGTTCAGTGAAAGAGAGGAC", "PBM binding z-score": 0.272}, {"sequence": "TAGCCTCGGTCATGGGCCAGTATACCACGCGAAC", "PBM binding z-score": -1}, {"sequence": "AGAATGAGGTTACCAAGGATCAGGGAAACGCTTG", "PBM binding z-score": 0.207}, {"sequence": "CCTACCAGGCCAATCTGGGTCACTCAAGGCTTGA", "PBM binding z-score": -1.08}, {"sequence": "TCTCGGAGGAGACGAAAGGTCAGAGCTCGACATC", "PBM binding z-score": -0.844}, {"sequence": "AGTCGAAGTTCACTAGGTAACGTAAGATTCAGCT", "PBM binding z-score": 0.81}, {"sequence": "CGTCAAAGTTCAACTAAGATAACGTAAAGCACGC", "PBM binding z-score": 2.53}, {"sequence": "TAGCCTAGGTCATTGGGCCAGTACAGTACGCATC", "PBM binding z-score": 0.0815}, {"sequence": "CGAAATAGGTCAGAACAGGACAGTGAAGGATGAT", "PBM binding z-score": 1.69}, {"sequence": "CCTGCTAGGTCATGGTCAACTAATCTACAGTATG", "PBM binding z-score": 0.58}, {"sequence": "CCTACTGGGCCAAGGACATTGATCAGTCAAAGCA", "PBM binding z-score": -0.839}, {"sequence": "CATCCAAGGTCAATGCTAGGTCAGTGAAAGCATT", "PBM binding z-score": 0.239}, {"sequence": "AGTCAAAGTTCATCTCGGTAACGTAAGATATGCT", "PBM binding z-score": 1.05}, {"sequence": "GCTTGTTGATCAAGGTTAAGAAAGACTAAGCTAA", "PBM binding z-score": -0.0505}, {"sequence": "AGTCAAAGTTCAGAACGAGGTAACGTAAAGCACG", "PBM binding z-score": 0.236}, {"sequence": "CCTACTGGACCAAAGGTCATTGATTCCAATGCTC", "PBM binding z-score": 0.872}, {"sequence": "CCTCGGAGGACAACAGGAGGTCAGAGTTGCCAGA", "PBM binding z-score": -1.99}, {"sequence": "TCTTGTAGATCAATAGAGGTTAACAAAGTGCGCT", "PBM binding z-score": 1.56}, {"sequence": "GCTGCTAGGTCAACTGATGGTCAGCCAAAGCTCG", "PBM binding z-score": -0.45}, {"sequence": "ACTAGCAGGCCCAGGGTCACTCAAGATTAGTCCG", "PBM binding z-score": -0.342}, {"sequence": "TCTGCTAGGTCAGTTGGTGAGCTAACGAGCTGCC", "PBM binding z-score": 1.14}, {"sequence": "TCTGGGAGGACACGAAGGTCAGAGCTTTCCAGAG", "PBM binding z-score": -0.716}, {"sequence": "ATCGAAAGGTCGTTAGGTGAGTATACAGAAAGGC", "PBM binding z-score": 1.04}, {"sequence": "GCTTACGGGTCAAAGGTTATAGGATGAATAGAAT", "PBM binding z-score": 1.61}, {"sequence": "TCTGCTAGGTCAACGCTGGTCAGCTAATCTGCTA", "PBM binding z-score": 0.00924}, {"sequence": "TTACCAAGGTGATCTGAGGTCGTTGATCCAACTC", "PBM binding z-score": -0.0515}, {"sequence": "CAGCCGAGGTCAGGGCCAGTATAGGAGGAACGTT", "PBM binding z-score": -0.547}, {"sequence": "CCTCTGAGGACAGAAGGTCAGAGCTGTCCGCTTT", "PBM binding z-score": -1.71}, {"sequence": "TAGCCTAGGTCATTGAGCCAGTATAGTACGCATC", "PBM binding z-score": 0.0795}, {"sequence": "AATACAGGGTCATCGTAGGCTAGAGTACGCACAG", "PBM binding z-score": 0.798}, {"sequence": "TTACCAAGGTGAAAGGTCGATGATGCACGCCTTG", "PBM binding z-score": 1.64}, {"sequence": "AAAGACAGGTGATGAAGGTAACTCAGGCTATCAT", "PBM binding z-score": -0.142}, {"sequence": "CCTAGCAGGCCAATCTGGGTCAATCAAGGCTTGA", "PBM binding z-score": -1.3}, {"sequence": "TCTATTAGTTGAAGGGCAGCCGACGAGTCCGTTT", "PBM binding z-score": 1.07}]}, {"system": "PPARg homodimer (NR concentration 180 nM)", "experiment": "PBM binding z-score (relative to random genomic background probes); higher = stronger binding; sequences stand for … in GC…GCGATTGACAGCGTAGAATGAAGG", "method_in_brief": "as §1", "values": [{"sequence": "CAGCCTAGGTCAAGGCCAGTATAGGAGGAACGTT", "PBM binding z-score": 0.784}, {"sequence": "AGAATGAGGTTAAGATCAGGGTAACAGAATACAT", "PBM binding z-score": 1.13}, {"sequence": "GGAACGAGGGCATTCGAGTTAATAGCATGGCGAT", "PBM binding z-score": 0.00587}, {"sequence": "TCTAGTTGGTCACGAAGGTCACACACGACGGGTA", "PBM binding z-score": 3.64}, {"sequence": "AATACAGGGTCATCGTAGGACAGAGTACGCACAG", "PBM binding z-score": 2.54}, {"sequence": "CCTACTGGGACACGAAAGGTCATTGATTCAGTGA", "PBM binding z-score": 2.99}, {"sequence": "ATCTCTAGATAACAAGTTCAGTGAAAGAGAGGAC", "PBM binding z-score": 0.186}, {"sequence": "TAGCCTCGGTCATGGGCCAGTATACCACGCGAAC", "PBM binding z-score": -0.0918}, {"sequence": "AGAATGAGGTTACCAAGGATCAGGGAAACGCTTG", "PBM binding z-score": 0.544}, {"sequence": "CCTACCAGGCCAATCTGGGTCACTCAAGGCTTGA", "PBM binding z-score": 1.37}, {"sequence": "TCTCGGAGGAGACGAAAGGTCAGAGCTCGACATC", "PBM binding z-score": 3.1}, {"sequence": "AGTCGAAGTTCACTAGGTAACGTAAGATTCAGCT", "PBM binding z-score": 0.849}, {"sequence": "CGTCAAAGTTCAACTAAGATAACGTAAAGCACGC", "PBM binding z-score": 4.35}, {"sequence": "TAGCCTAGGTCATTGGGCCAGTACAGTACGCATC", "PBM binding z-score": 1.12}, {"sequence": "CGAAATAGGTCAGAACAGGACAGTGAAGGATGAT", "PBM binding z-score": 1.47}, {"sequence": "CCTGCTAGGTCATGGTCAACTAATCTACAGTATG", "PBM binding z-score": 1.66}, {"sequence": "CCTACTGGGCCAAGGACATTGATCAGTCAAAGCA", "PBM binding z-score": -0.294}, {"sequence": "CATCCAAGGTCAATGCTAGGTCAGTGAAAGCATT", "PBM binding z-score": 5.51}, {"sequence": "AGTCAAAGTTCATCTCGGTAACGTAAGATATGCT", "PBM binding z-score": 2.38}, {"sequence": "GCTTGTTGATCAAGGTTAAGAAAGACTAAGCTAA", "PBM binding z-score": -0.0187}, {"sequence": "AGTCAAAGTTCAGAACGAGGTAACGTAAAGCACG", "PBM binding z-score": 1.58}, {"sequence": "CCTACTGGACCAAAGGTCATTGATTCCAATGCTC", "PBM binding z-score": 3.81}, {"sequence": "CCTCGGAGGACAACAGGAGGTCAGAGTTGCCAGA", "PBM binding z-score": 2.15}, {"sequence": "TCTTGTAGATCAATAGAGGTTAACAAAGTGCGCT", "PBM binding z-score": 0.466}, {"sequence": "GCTGCTAGGTCAACTGATGGTCAGCCAAAGCTCG", "PBM binding z-score": 1.57}, {"sequence": "ACTAGCAGGCCCAGGGTCACTCAAGATTAGTCCG", "PBM binding z-score": 0.073}, {"sequence": "TCTGCTAGGTCAGTTGGTGAGCTAACGAGCTGCC", "PBM binding z-score": -0.166}, {"sequence": "TCTGGGAGGACACGAAGGTCAGAGCTTTCCAGAG", "PBM binding z-score": 1.05}, {"sequence": "ATCGAAAGGTCGTTAGGTGAGTATACAGAAAGGC", "PBM binding z-score": 1.51}, {"sequence": "GCTTACGGGTCAAAGGTTATAGGATGAATAGAAT", "PBM binding z-score": 3.34}, {"sequence": "TCTGCTAGGTCAACGCTGGTCAGCTAATCTGCTA", "PBM binding z-score": 1.34}, {"sequence": "TTACCAAGGTGATCTGAGGTCGTTGATCCAACTC", "PBM binding z-score": 1.46}, {"sequence": "CAGCCGAGGTCAGGGCCAGTATAGGAGGAACGTT", "PBM binding z-score": 2.95}, {"sequence": "CCTCTGAGGACAGAAGGTCAGAGCTGTCCGCTTT", "PBM binding z-score": 1.53}, {"sequence": "TAGCCTAGGTCATTGAGCCAGTATAGTACGCATC", "PBM binding z-score": 0.0834}, {"sequence": "AATACAGGGTCATCGTAGGCTAGAGTACGCACAG", "PBM binding z-score": 1.99}, {"sequence": "TTACCAAGGTGAAAGGTCGATGATGCACGCCTTG", "PBM binding z-score": 2.36}, {"sequence": "AAAGACAGGTGATGAAGGTAACTCAGGCTATCAT", "PBM binding z-score": 0.408}, {"sequence": "CCTAGCAGGCCAATCTGGGTCAATCAAGGCTTGA", "PBM binding z-score": 0.323}, {"sequence": "TCTATTAGTTGAAGGGCAGCCGACGAGTCCGTTT", "PBM binding z-score": 0.963}]}]}
